Structures are written as SMILES.

This experiment relates to Plasmodium falciparum. In words: GSK_TCMDC: Inhibition of Plasmodium falciparum 3D7 in whole red blood cells, using parasite LDH activity as an index of growth. Test compounds present at 2uM. Type of experiment: functional.
With `CCCC(CNCc1cccc(I)c1)CNc1cc(=O)c2ccccc2[nH]1` (stereo not given), the Inhibition turned out to be 100%.
The result for `CC1(C)N=C(NC(=O)c2cc([N+](=O)[O-])cc([N+](=O)[O-])c2)N=C(N)N1OCc1cccc2ccccc12` reads 94%; that for `Cc1nc(N)nc(N)c1-c1ccc(Cl)c(Cl)c1` [METOPRINE], 95%; that for `COc1cc(C(=O)NC2CCN(Cc3ccccc3)CC2)ccc1-c1cc2cc(Cl)c(Cl)cc2[nH]1.O=C(O)C(F)(F)F`, 100%.
In turn, `O=C(Nc1ccc(-c2ccc(-c3nc4ccccc4[nH]3)s2)cc1)Nc1ccsc1` displayed an Inhibition of 100%.
The result for `O=C(NCc1ccc(C(=O)NC2CCCCC2)cc1)c1ccc(O)c(-c2ccc(Cl)c(Cl)c2)c1` reads 93%; that for `O=C(Nc1cccnc1)c1cc(-c2cc(Cl)ccc2O)n[nH]1`, 98%; that for `CCNc1cc(C(=O)N[C@@H](Cc2ccccc2)[C@H](O)CNC(C)(C)CCCC(C)C)cc(N2CCCC2=O)c1.O=CO`, 100%.
To `C[C@H](NC(=O)C1CCCC1)C(=O)Nc1ccc(-c2ccc(-c3nc4cc(C(F)(F)F)ccc4[nH]3)cc2)cc1` belongs 99%; to `COc1ccc(-n2c(=O)c3c(n4c(SC(C)C)nnc24)-c2ccccc2CC32CCCCC2)cc1`, 99%; to `CCNc1cc(C(=O)N[C@@H](Cc2ccccc2)[C@H](O)CNC(C)(C)Cc2ccccc2)cc(N2CCCC2=O)c1.O=CO`, 99%.
To `O=[N+]([O-])c1cccc(/C=N/Nc2ccnc3cc(F)ccc23)c1` belongs 100%.
`CCCNCc1ccc(-c2ccc(CN(CC3CCCO3)C(=O)C3CC(=O)c4ccccc43)cc2)nc1.O=C(O)C(F)(F)F` (stereo not given) registered an Inhibition of 100%.
Turning to `O=C(NC1CC1)c1ccc(N2CCC(Cc3ccccc3)CC2)nc1.O=C(O)C(F)(F)F`, the Inhibition was 95%.
In turn, `CCCCNc1c(C(=O)OCC)c(C)nc2c1[nH]c1ccccc12` had an Inhibition of 100%.
To `Cc1ccc(-n2c(C)nc3c(Nc4ccc(-c5ccncc5)cc4)ncnc32)c(C)c1` belongs 99%; to `CCNc1cc(C(=O)N[C@@H](Cc2ccccc2)[C@H](O)CNC(C)(C)CC(C)(C)C)c(F)c(N2CCCCS2(=O)=O)c1`, 94%; to `COc1ccccc1-c1cccc(CNC2CCN(CC3Cn4c(=O)ccc5ccc(F)c3c54)CC2)c1.O=C(O)C(F)(F)F` (stereo not given), 91%.
Consider `Cc1nc(NCCCn2ccnc2)cc(-c2cncc(-c3ccc(OC(F)(F)F)cc3)c2)n1`, for which the Inhibition is on record as 99%.
The result for `CN1CC[C@@H](Oc2cc(CNC(=O)c3ccc(-c4ccc(Cl)cc4)s3)ccc2C(F)(F)F)C1.Cl` reads 93%.
To `CCOc1cc(C)ccc1C1CCN(CCN2CCC(CNC(=O)c3ccc(-c4ccc(C(F)(F)F)cc4)cc3)CC2)CC1` belongs 98%; to `COc1ccc(CNCCCCCCNCCc2ccc(Cl)cc2)cc1OC.Cl`, 96%.
To `COc1ccc(C2CC(c3cccs3)=NN2C(=O)CNc2cccc(C#N)c2)cc1OC` (stereo not given) belongs 87%.
Compound `Cl.c1cc2c3c(cccc3c1)NC(CCCCCCCCC1=Nc3cccc4cccc(c34)N1)=N2` displayed an Inhibition of 93%.
`S=C(NCCN1CCOCC1)Nc1ccccc1` had an Inhibition of 94%.
To `CCN(CCN(C)C)Cc1ccc(-c2ccc(NS(=O)(=O)c3cccc(Cl)c3)cc2)cc1.O=C(O)C(F)(F)F` belongs 97%; to `O=[N+]([O-])c1ccc(Nc2nc(N/N=C/c3ccc(-c4ccc([N+](=O)[O-])cc4)o3)nc(Nc3ccccc3)n2)cc1`, 100%; to `COc1cccc(NC(=O)[C@H](C)n2c(=O)[nH]c3ccccc3c2=O)c1`, 100%.
`Cc1cccc2nc(-c3cccc(-c4cccc(NC(=O)c5c[nH]cn5)c4)c3)[nH]c12` came in with an Inhibition of 100%.
In turn, `CC(C)COc1ccc(Cl)cc1Cc1ccc(-c2nc3c(F)cccc3[nH]2)o1` registered an Inhibition of 98%.
Consider `CCc1cccc2c(C#N)cn(CC(=O)Nc3ccc(OC)cc3)c12`, for which the Inhibition is listed as 97%.
As for `O=C(/C=C/c1ccc(Cl)c(Cl)c1)NCCCCN1CCCN(C(=O)Nc2ccc(Cl)c(Cl)c2)CC1`, the Inhibition was 96%.
To `COc1cccc2c(N/N=C/c3ccccc3[N+](=O)[O-])ccnc12` belongs 99%; to `NC1CCN(Cc2ccc(-c3cccc(-c4nc5cc(F)ccc5[nH]4)c3)cc2)C1.O=C(O)C(F)(F)F` (stereo not given), 100%; to `CCOC(=O)c1ccc(NC(=O)N[C@@H](Cc2ccc(O)cc2)C(=O)NC2CCN(Cc3ccc4c(c3)OCO4)CC2)cc1.O=C(O)C(F)(F)F`, 86%.
Regarding `CS(=O)(=O)c1ccc(CCNCc2ccc(-c3ccc(CN(C(=O)C4CC(=O)c5ccccc54)C4Cc5ccccc5C4)cc3)nc2)cc1.O=C(O)C(F)(F)F` (stereo not given), the Inhibition was 90%.
As for `COc1ccc(NC(=O)NC2CCN(CCCCCNC(=O)/C=C/c3ccc(Cl)c(Cl)c3)CC2)cc1`, the Inhibition is 96%.
To `COc1ccc2nc(-c3ccccc3)cc(NCCCNc3cc(-c4ccccc4)nc4ccc(OC)cc34)c2c1.Cl` belongs 99%.
The result for `CCN(CC)CCNc1ccnc2[nH]c3ccc(C)cc3c12` reads 100%; that for `COCCn1c(SC(C)C(=O)Nc2cc(C(F)(F)F)ccc2Cl)nc2ccccc2c1=O` (stereo not given), 97%.

A word on the Inhibition: it is the relative decrease from the control value, in per cent. A high value points to a response far below the control.

The values above are taken from ChEMBL document CHEMBL1157539, “Thousands of chemical starting points for antimalarial lead identification” (Nature, 2010).
